CYP2C9 inh: blocks human cytochrome P450 2C9 | hit rate 20% among 96,000 | inhibition, % at 5 µM | CYP2C9 Supersomes, luciferin-H conversion, luminescence | P11712;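 active means blocking of liver enzyme CYP2C9 beyond about 50% at 5 µM, limit read from the data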
Target sequence (P11712 whole entry, looked up): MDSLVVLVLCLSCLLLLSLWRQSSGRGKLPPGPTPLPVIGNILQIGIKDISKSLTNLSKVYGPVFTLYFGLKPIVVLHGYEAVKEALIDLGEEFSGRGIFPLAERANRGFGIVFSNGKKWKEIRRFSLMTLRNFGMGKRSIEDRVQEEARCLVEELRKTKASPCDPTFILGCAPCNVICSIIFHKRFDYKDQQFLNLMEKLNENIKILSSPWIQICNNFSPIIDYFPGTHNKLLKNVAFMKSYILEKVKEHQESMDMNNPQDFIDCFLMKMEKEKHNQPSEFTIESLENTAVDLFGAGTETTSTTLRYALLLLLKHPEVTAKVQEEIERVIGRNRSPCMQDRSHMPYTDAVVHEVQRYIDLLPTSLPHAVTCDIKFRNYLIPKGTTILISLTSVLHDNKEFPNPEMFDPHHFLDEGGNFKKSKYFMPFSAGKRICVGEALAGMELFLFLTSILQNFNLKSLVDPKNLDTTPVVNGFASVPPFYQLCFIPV
CYP2C19 activ: increases human CYP2C19 enzyme activity; P33261; recombinant CYP2C19, luciferin-H EGE luminescence; hits give high values; 0 = fully inhibited enzyme, 1 = untreated enzyme; activation factor at 5 µM; 96,000 tested, under 10 active; AID 1025;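 active means activation factor of at least 2 at 5 µM in the primary screen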;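 further: 0 = wells with 2.5 mM tranylcypromine and 1 = vehicle-only wells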
CYP2C19 inh: inhibitors of human CYP2C19 | inhibition, % at 5 µM | CYP2C19 Supersomes, luciferin-H EGE luminescence, 30 min | hit rate 21% among 96,000 | AID 778 | P33261;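 active means CYP2C19 inhibition above a set limit at 5 µM in the primary screen, cut at about 50% in these data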;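 further: plate controls were negative control wells for no effect and 2.5 mM tranylcypromine positive control for full effect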
sEH inh: soluble epoxide hydrolase (human) inhibition. P34913. recombinant human sEH enzymatic activity assay. inhibition, % at 2 µM. hit rate 0.34% among 91,000; in the data active means inhibition above about 80%
CYP2C9 activ: increases human cytochrome P450 2C9 activity; P11712; recombinant CYP2C9, luciferin-H conversion, luminescence; hits give high values; factor 1 = untreated enzyme, 0 = blocked; activation factor at 5 µM; hit rate 1.4% among 96,000;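 active means activation factor of 2 or more for CYP2C9 at a 5 µM dose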;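 further: 0 = sulfaphenazole-blocked wells and 1 = vehicle-only wells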
sEH act: soluble epoxide hydrolase (human) activation. P34913. purified human sEH enzymatic activity, activator screen. activation, % at 2 µM. hit rate 0.04% among 91,000. AID 717; in the data active means activation above about 37%
* = called active by the depositor; . = not tested or not shown. Sampled rows, rich in hits. Any-hit rate of the full collection: about 27%.

SMILES	CYP2C9 inh	CYP2C19 activ	CYP2C19 inh	sEH inh	CYP2C9 activ	sEH act
CCc1c(C)nc(SCC(=O)N2CCc3ccccc32)[nH]c1=O	9	0.9	8	9	0.9	-10
Cc1nn(-c2ccccc2)c2sc(C(=O)C(C#N)c3ccccn3)cc12 (stereo unspecified)	37	0.9	9	.	0.6	.
CCCCCOc1ccc2oc(=O)c3c(c2c1)CCCN3C(=O)CN1CCCC(C(=O)OCC)C1 (stereo unspecified)	94*	0.2	76*	-21	0.1	16
COC(=O)C(NC(C)=O)(Nc1nc(C)cs1)C(F)(F)F (stereo unspecified)	19	0.9	10	3	0.8	-1
COc1ccc(NC(=O)C2=C(C)C(=O)OC23CCC(C)CC3)c(OC)c1 (stereo unspecified)	77*	0.1	87*	.	0.2	.
O=C(N/N=C/c1ccc(F)cc1)c1cc(-c2ccco2)nc2ccccc12	7	1	-2	-10	0.9	10
Cc1ccc2nsnc2c1S(=O)(=O)N(Cc1cc2cccc(C)c2[nH]c1=O)CC1CCCO1 (stereo unspecified)	78*	0.9	7	4	0.2	1
CC12CN3CC(C)(CN(C1)C3c1cc(Br)ccc1O)C2=O (stereo unspecified)	4	0.5	52*	12	1	-11
CCC(C)(C)NC(=O)CN(CC1CCCO1)C(=O)CCC(=O)Nc1nccs1 (stereo unspecified)	-12	1.1	-9	-9	1.1	9
CC1CCN(S(=O)(=O)c2ccc(C(=O)Nc3sccc3C(N)=O)cc2)CC1	59*	0.5	52*	-8	0.4	7
Cc1cccc(-c2c3c(=O)n(C)c(=O)n(C)c3cn2CC2CCCO2)c1 (stereo unspecified)	9	1	1	8	0.9	-7
COc1ccc(OCC(O)Cn2c(=N)n(Cc3ccccc3)c3ccccc32)cc1 (stereo unspecified)	22	0.5	49	-18	0.8	21
CCOC(=O)c1ccc(NC(=O)c2nn(CC)cc2Br)cc1	-45	0.7	31	7	1.5	-3
CCN(CC(=O)N1CCN(C)CC1)S(=O)(=O)c1ccc(Cl)cc1	31	1.1	-7	-11	0.7	13
CCn1c(SCC(=O)Nc2oc(-c3ccccc3)c(-c3ccccc3)c2C#N)nnc1-c1cc(OC)cc(OC)c1	100*	0.4	59*	-5	0	5
CC(=O)N=c1cccc(NC(C)=O)n1O	-16	1.1	-13	-12	1.2	13
COC(=O)N1CC(C)N(C(=O)OC)CC1C (stereo unspecified)	4	0.9	13	.	1	.
CCN1CCN(C(C)C(=O)Nc2c(C)n(C)n(-c3ccccc3)c2=O)CC1 (stereo unspecified)	-10	1.1	-10	-5	1.1	5
COc1ccccc1N=c1oc2c(OC)cccc2cc1C(=O)NCc1ccco1	62*	0.3	66*	17	0.4	-17
CCOc1ccccc1-n1c(SCC(=O)NC2CCCC2)nnc1-c1ccoc1C	74*	0.3	68*	-5	0.3	3
CCn1c(SCC(=O)c2c[nH]c3ccccc23)nnc1-c1cccs1	14	0.3	70*	6	0.9	0
O=c1c(/C=N/O)coc2ccc3ccccc3c12	-96	1	0	.	2*	.
CCC(=O)N1CCN=C1SCc1ccccc1	10	0.7	34	.	0.9	.
CCOC(=O)C1CCN(Cc2ccc(F)c(Br)c2)CC1	50	0.4	63*	.	0.5	.
CCCn1c(SCC(=O)Nc2ccc3c(c2)OCCO3)nnc1-c1ccco1	92*	0.3	73*	24	0.1	-21
SMILES	CYP2C9 inh	CYP2C19 activ	CYP2C19 inh	sEH inh	CYP2C9 activ	sEH act
CCOC(=O)c1cc2c(=O)n3cccc(C)c3nc2n(Cc2cccnc2)c1=N	.	.	.	-2	.	4
O=C(OCC(=O)N1CCN(C(=O)c2ccco2)CC1)c1ccccc1O	72*	0.5	46	0	0.3	-1
CC(C)CC(NC(=O)C1CCC(C)CC1)C(=O)N1CCN(c2ccccn2)CC1 (stereo unspecified)	62*	0.2	81*	-8	0.4	8
CC1Cc2ccccc2N1Cc1nc2scc(-c3cccs3)c2c(=O)[nH]1 (stereo unspecified)	95*	0.3	75*	.	0	.
Cc1noc(C)c1C(=O)Nc1nc(C23CC4CC(CC(C4)C2)C3)cs1	1	0.9	6	10	1	-9
COc1ccc(O)c(CN2CCN(C/C=C/c3ccccc3)CC2)c1	1	1	-5	.	1	.
COc1ccccc1-n1c(SCC(=O)Nc2ccccc2F)nc2[nH]ncc2c1=O	22	0.6	44	62	0.8	-62

Screening data (PubChem BioAssay)
